Screens deposited in PubChem by National Center for Advancing Translational Sciences (NCATS).
KB-V1 MDR tox = kills drug-selected multidrug resistant KB-V1 cells; Potency, µM (series often up to 46.1 µM), usual class: cytotoxic; 3.4% of 400,000 active; AID 1347076; KB-V1 MDR cells viability, CellTiter-Glo, 72 h; further: on the % scale 0 is the no-effect control and ±100 the full control effect; nearly all actives have a fitted effect of over 60% in size
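Cytotoxicity via CellTiter-Glo luminescence after 72 h compound exposure at 37 degrees C. Cells: drug-selected KB-V1 line, DMEM phenol-red free plus 10% FBS. Compounds tested at multiple concentrations; normalized data fitted to concentration-effect curves.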
KB-3-1 tox = KB-3-1 parental cell cytotoxicity; KB-3-1 viability, CellTiter-Glo ATP luminescence, 72 h; 1.4% of 400,000 active; Potency, µM (titrated, usually from 46.1 µM), usual class: cytotoxic; further: on the % scale 0 is the no-effect control and ±100 the full control effect; nearly all actives have a fitted effect of over 60% in size
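Luminescent ATP read-out (CellTiter-Glo) measures survival of drug-naive KB-3-1 cells after 72 h compound exposure at 37 °C. Titration series was screened from lowest to highest concentration, with DMSO vehicle plates as background controls.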
SW480 rereplic = induces DNA re-replication in SW480 colon adenocarcinoma cells. SW480 DNA re-replication, Hoechst DNA content imaging, 48 h. Potency, µM (doses to about 46.1 µM), for inactives: at the top dose re-replication activation, most hits filed as activators. 1.8% of 340,000 active. AID 624297; further: % of control where 0% means no effect; nearly all actives have a fitted effect of over 55% in size
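Readout is total intensity of Hoechst-stained nuclei, excited at 405 nm and collected at 500-530 nm. Compound treatment lasted 48 hr at 37 C in 5% CO2 before staining.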
PTAP TSG101 blk = blocks PTAP/TSG101 interaction to inhibit HIV-1 budding; AID 493005; Potency, µM (titrated, usually from 115 µM), for inactives: top-dose activity change, negative = inhibition, most hits filed as inhibitors; 340,000 tested, under 10 active; Fluorescence polarization, FITC-PTAP peptide / Tsg101 binding; Q99816; active means well fitted inhibition curve with a large enough effect in the main read-out, with a control signal flat, not every such curve was filed as active; inconclusive means small, poorly fitted or top-dose-only effect, or effect the other way, or a change in a side signal; inactive means no such curve, though single readings can be large or run the other way; further: % of control where 0% means no effect
Target sequence (Q99816 whole entry, looked up): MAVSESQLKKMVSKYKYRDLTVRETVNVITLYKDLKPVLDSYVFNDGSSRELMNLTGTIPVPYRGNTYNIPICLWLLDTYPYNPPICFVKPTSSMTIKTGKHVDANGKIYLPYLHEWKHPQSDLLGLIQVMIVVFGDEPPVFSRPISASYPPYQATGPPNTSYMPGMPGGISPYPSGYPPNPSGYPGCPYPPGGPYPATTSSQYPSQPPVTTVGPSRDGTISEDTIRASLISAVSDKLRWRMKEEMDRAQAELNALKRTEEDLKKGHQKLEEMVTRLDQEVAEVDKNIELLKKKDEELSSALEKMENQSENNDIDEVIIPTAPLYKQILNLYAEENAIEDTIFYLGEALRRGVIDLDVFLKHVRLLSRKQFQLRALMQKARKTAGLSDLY
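Compounds were pin-transferred onto Tsg101 binding domain (10 uM final) in HEPES pH 7.5 buffer, then FITC-PTAP peptide was added at 50 nM final. After 20 min at RT, polarization reported peptide displacement across a qHTS concentration series.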
PINK1 expr mod = modulators of PINK1 expression; 0.2% of 410,000 active; PINK1 immunofluorescence, high-content cytometry, 24 h; AID 624263; Potency, µM (highest dose often 76.6 µM), for the others: at the top dose activation (PINK1 increase), actives largely listed as activators; active means well fitted activation curve with a large enough effect; inconclusive means small, poorly fitted or top-dose-only effect; cell line not stated here; further: % of control where 0% means no effect; nearly all actives have a fitted effect of over 65% in size
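Stable cell line, 250 cells/well, 12 h attachment; compounds pinned at 5 concentrations, 24 h; CCCP control. Fixed with nuclear dye, primary antibodies 12 h at 10 degrees C, secondary plus cell stain; laser-scanning cytometer read.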
MCF10A rerep = DNA re-replication induction in MCF 10a cells; MCF 10A DNA re-replication, Hoechst nuclear intensity, 48 h; Potency, µM (top dose mostly 46.1 µM), for inactives: at the top dose activity, positive = re-replication, hits mostly activators; 2.9% of 350,000 active; AID 624296; further: % of control where 0% means no effect; nearly all actives have a fitted effect of over 50% in size
Active calls of the source: *; i = inactive; ? = inconclusive; nt = no result shown; [ ] = dose if it differs, or a comment. This is a sample that favours compounds with a hit; in the whole collection about 6.8% have one here. Unless noted, the call rests on the fitted dose curve; in most records, active means well fitted curve in the direction sought with a large enough effect; inconclusive means small, poorly fitted or top-dose-only effect, or another doubt; inactive means no such curve, though single readings can be large; an effect the other way counts as inactive or inconclusive. Potency means the concentration at half of the fitted maximal effect.

SMILES | KB-V1 MDR tox | KB-3-1 tox | SW480 rereplic | PTAP TSG101 blk | PINK1 expr mod | MCF10A rerep
O=S(=O)(Nc1ccc(N=Nc2ccccc2)cc1)c1ccccc1 | 3.3µM* | i | 0% | 0% | 7% | ?
Cc1cccc(OCC(=O)NNc2c3ccccc3nc3ccccc23)c1 | 13µM* | i | -4% | -4% | 19%[38.3 µM] | 0%
CC(C)CCOc1ccc(/C=N/N2C(=O)CSC2=S)cc1 | i | i | 14% | 1% | 7% | ?
CCOc1ccc(S(=O)(=O)N2CCN(c3cc(Cl)ccc3Cl)CC2)c2ccccc12 | ? | i | nt | nt | -2% | nt
COc1ccc(CN(C(=O)CSc2nnc(-c3ccc(F)cc3)o2)c2ccc(F)cc2)cc1 | 21µM* | i | 0% | 0% | 1%[38.3 µM] | 1%
COc1ccc(/C=C/C(=O)N2CCN(c3ccccc3)CC2)cc1S(=O)(=O)N1CCOCC1 | 7.3µM* | i | -6% | 0% | 2% | -6%
COc1cc2c(cc1NC(=O)C(Cl)Cl)-c1ccc(NC(=O)C(Cl)Cl)cc1C2 | 15µM* | ? | ? | -4% | -5% | 24%
CCCCN(C)S(=O)(=O)c1ccc(C(=O)N(CCN(C)C)c2nc3ccc(C)cc3s2)cc1 | i | i | 10% | -6% | 1% | 7%
Cc1ccccc1CN1C(=O)c2ccccc2Sc2ccc(C(=O)NCCc3ccccc3)cc21 | nt | nt | nt | nt | 0% | nt
Cc1ccc(-n2ncc3c(NCc4ccc5c(c4)OCO5)ncnc32)c(C)c1 | 4.1µM* | ? | -3% | -13% | 2%[38.3 µM] | 16%
COc1ccc(OC)c(NC2=NC3(CCCC3)N=C(N)N2)c1 | i | ? | 1% | -6% | 8% | 14%
COc1ccc(C)cc1NC(=O)Nc1ccccc1OCc1cc(=O)n2ccccc2n1 | nt | nt | nt | nt | 5% | nt
COc1ccc(C(=O)N2CCC3(CC2)c2ccccc2[C@@H](NC(=O)c2ccccn2)[C@@H]3OC)c(O)c1 | nt | nt | nt | nt | -1% | nt
O=C(Cn1c(=O)c(C(F)(F)F)nc2ccccc21)Nc1cccc(Br)c1 | i | i | nt | nt | 4% | nt
Cc1ccc(NC(=O)c2ccc([N+](=O)[O-])o2)cc1S(=O)(=O)N1CCOCC1 | ? | ? | 1.5µM* | -2% | 0% | 2.1µM*
CC1CCc2c(sc3nc(CN4CCOCC4)nc(Sc4ccccc4)c23)C1 (centres undefined) | 8.2µM* | i | -8% | -2% | 7% | 2%
COc1cccc(C(=O)NCCS(=O)(=O)N(C)Cc2ccccc2)c1 | 18µM* | i | 1% | 1% | -3% | 3%
CNc1nc(Nc2ccc(Br)cc2)nc(N)c1[N+](=O)[O-] | ? | 0.73µM* | -66% | -4% | 1% | ?
CNc1nc(-c2ccc(N(C)C)cc2)nc2ccccc12 | nt | nt | nt | nt | 0% | nt
COc1ccc(-n2nc(C(=O)NCc3ccc(F)cc3Cl)c3c4ccccc4n(C)c3c2=O)cc1Cl | ? | i | nt | nt | 1% | nt
O=C(NCCCc1nc2ccccc2n1Cc1ccccc1F)c1ccco1 | i | i | nt | nt | 0% | nt
Cc1ccccc1C(=O)N1CCc2c(cnc(C)c2CNC(=O)CN2CCCCC2)C1 | nt | nt | nt | nt | 1% | nt
CCCOc1ccc(F)cc1-c1cc(C(=O)Nc2ccc(C)c(NS(C)(=O)=O)c2)[nH]n1 | 23µM* | ? | nt | nt | 16% | nt
C=CCNC(=O)c1sc(-c2ccccc2)nc1C | i | i | ? | -4% | -1% | 0%
COc1ccc(N2C(=O)CS(=O)(=O)C23C(=O)N(Cc2ccccc2F)c2ccccc23)cc1Cl (centres undefined) | i | i | nt | nt | -4% | nt
SMILES | KB-V1 MDR tox | KB-3-1 tox | SW480 rereplic | PTAP TSG101 blk | PINK1 expr mod | MCF10A rerep
C#CCNC(=O)C[C@@H]1C[C@@]2(C(=O)OC)CC(C)(C)CC=C2N(Cc2cccc3ccccc23)C1=O | 23µM* | ? | nt | nt | nt | nt
Cc1ccc(C(=O)Nc2ccncc2)cc1S(=O)(=O)N1CCCCC1 | 15µM* | ? | nt | nt | 1% | nt
Cc1cc(C(=O)N/N=C/c2cc(Br)ccc2OC(=O)c2ccccc2Cl)n[nH]1 | ? | ? | 7.3µM* | 3% | 3% | ?
CC(C)Cc1cc(C(=O)O)c2ccccc2n1 | i | i | -16% | -3% | -5%[38.3 µM] | -10%
O=C1C=C(c2cccc(Cl)c2O)C[C@@H](c2ccc(Cl)cc2)C1 | i | i | -5% | -3% | ? | 9%
O=C(CCCN1C(=O)/C(=C/c2ccccc2Cl)SC1=S)NNC(=O)c1ccccc1Cl | i | ? | -6% | 0% | 2% | ?
O=C(CCCN1C(=O)/C(=C/c2ccccc2Cl)SC1=S)N1CCCC1 | i | i | ? | -1% | 0% | ?
CCOc1ccc(C2C(C(=O)OC)=CN(C(C)c3ccccc3)C=C2C(=O)OC)cc1 (centres undefined) | ? | i | ? | 2% | -1% | 16µM*
CCc1cccc(NC(=O)c2nnn(Cc3ccc(SC)cc3)c2N)c1 | i | i | nt | nt | 14% | nt
CCOc1ccc2nc(NCCNC(=O)c3cc(OC)c(OC)c(OC)c3)c(C#N)cc2c1 | i | i | 6.5µM* | -2% | 3% | 23µM*
Cc1cccc(-c2cc3nc(C)cc(NCCCN(C)C)n3n2)c1 | i | i | 17% | -1% | 3%[38.3 µM] | ?
CCCCOCCCNc1ncnc2c1[nH]c1ccccc12 | 1.6µM* | 2.6µM* | ? | -3% | 7%[38.3 µM] | ?
